A selection: hits, their analogues and other compounds. The true share with any hit is near 1.4%.
RXFP1 ag – qHTS Assay for Agonists of the Relaxin Receptor RXFP1. 0.3% of 370,000 active. Potency, µM (highest dose often 57.5 µM), for inactives: at the highest dose activation, most hits filed as activators. HEK293T-RXFP1 cAMP TR-FRET, 30 min; response scale: percent of porcine relaxin response, buffer zero; note: potency is the fitted concentration of half-maximal effect; % is set by controls: 0 for no effect and ±100 for the full control effect; nearly all actives have a fitted effect of over 60% in size
Target sequence (Q9HBX9 whole entry, looked up): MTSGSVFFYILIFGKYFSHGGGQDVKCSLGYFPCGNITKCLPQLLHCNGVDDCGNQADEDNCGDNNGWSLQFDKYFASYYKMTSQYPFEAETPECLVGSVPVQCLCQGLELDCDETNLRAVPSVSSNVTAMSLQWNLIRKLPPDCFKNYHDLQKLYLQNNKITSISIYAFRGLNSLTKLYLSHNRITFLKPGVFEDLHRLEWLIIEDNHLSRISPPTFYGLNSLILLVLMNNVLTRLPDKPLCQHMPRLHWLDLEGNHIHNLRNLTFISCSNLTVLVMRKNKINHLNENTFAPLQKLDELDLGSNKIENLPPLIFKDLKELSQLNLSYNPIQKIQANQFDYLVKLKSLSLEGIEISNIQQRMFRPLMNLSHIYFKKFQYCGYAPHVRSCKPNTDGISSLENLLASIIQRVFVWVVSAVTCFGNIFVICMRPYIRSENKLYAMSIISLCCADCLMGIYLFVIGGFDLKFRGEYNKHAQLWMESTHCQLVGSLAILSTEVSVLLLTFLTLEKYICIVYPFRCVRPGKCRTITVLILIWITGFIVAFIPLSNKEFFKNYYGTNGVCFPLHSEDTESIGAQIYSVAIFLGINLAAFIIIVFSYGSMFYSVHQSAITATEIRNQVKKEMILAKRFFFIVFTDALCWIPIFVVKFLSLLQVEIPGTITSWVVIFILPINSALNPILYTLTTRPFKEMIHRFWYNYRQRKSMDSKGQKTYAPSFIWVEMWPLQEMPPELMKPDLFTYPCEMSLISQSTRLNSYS
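cAMP rise read by TR-FRET after 30 min, 37C compound exposure (up to 58 uM) in RXFP1-transfected HEK293 cells with Ro 20174 present. EC50 from Hill-equation fits, with 29 nM porcine relaxin as 100% and buffer as basal.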
RXFP1 antag – qHTS Assay for Antagonists of the Relaxin Receptor RXFP1; Relaxin receptor 1 (Homo sapiens), Q9HBX9; HEK293-RXFP1, relaxin-stimulated cAMP HTRF, 30 min; active compounds read low; activity change, negative = inhibition, % at 57.5 µM; 0.59% of 350,000 active; AID 1259400, 2018;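 active = activity change of -60% or lower, but not beyond a set lower limit; inconclusive = change between -60% and -40%, or beyond the set limit; inactive = change above -40%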; note: % is set by controls: 0 for no effect and ±100 for the full control effect
Glioma ERSR ind – qHTS for Inducers of the Endoplasmic Reticulum Stress Response (ERSR) in Human Glioma: qHTS | U87-MG GRP78 promoter luciferase reporter, 16 h | Potency, µM, inactives show at the highest dose activation, hits mostly activators | 0.02% of 420,000 active | AID 602332, 2012; note: potency is the fitted concentration of half-maximal effect; series mostly up to about 76 µM; % of control where 0% means no effect; nearly all actives have a fitted effect of over 35% in size
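ERSR induction read as luciferase luminescence (Bright-Glo, 10 min at room temperature) in stably transfected human U87-MG glioma cells exposed to compounds for 16 h, using GRP78 as sensor.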
hERG WT inh – qHTS for Inhibitors of KCHN2 3.1: Wildtype qHTS; Voltage-gated inwardly rectifying potassium channel KCNH2 (Homo sapiens), Q12809; 0.37% of 340,000 active; U2OS, BacMam KCNH2, thallium flux FluxOr; active compounds read low; AID 720551, 2013; activity change, % at 1.84 µM;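 active = maximum activity change below -70%; inconclusive = maximum activity change between -70% and -50%; inactive = maximum activity change above -50%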; note: % is set by controls: 0 for no effect and ±100 for the full control effect
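U2OS cells transduced with wild-type KCNH2 virus are loaded with FluxOr dye for 45 min, and thallium flux is measured in kinetic reads before and after stimulation buffer. Rate constants are normalized to DMSO controls.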
KCNH2 3.1 block – qHTS for Inhibitors of KCHN2 3.1: Mutant qHTS | Potassium voltage-gated channel subfamily H member 2, brain isoform KCNH2 3.1 (human) | U2OS KCNH2 3.1, thallium flux FluxOr; active compounds read low | activity change, % (tested at about 1.8 µM) | 0.95% of 340,000 active;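 active = maximum activity change below -70%; inconclusive = maximum activity change from -70% to -50%; inactive = maximum activity change above -50%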;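 note: thallium influx rate constant from kinetic fluorescence after stimulation buffer; % is set by controls: 0 for no effect and ±100 for the full control effect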
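Kinetic fluorescence (2 min after stimulation buffer) measures Tl+ influx through KCNH2 3.1 expressed by viral transduction in U2OS cells; the rate constant is normalized against DMSO controls serving as positive and negative references.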
PTHR1 ag – qHTS for PTHR1 Agonists: Primary Screen; HEK293 GP2 PTHR1 cells, GloSensor cAMP luminescence, 1 h; Potency, µM (highest dose often 115 µM), inactives show at the highest dose activation, actives largely listed as activators; 0.075% of 410,000 active; Parathyroid hormone/parathyroid hormone-related peptide receptor (Homo sapiens), Q03431; note: potency is the fitted concentration of half-maximal effect; nearly all actives have a fitted effect of over 55% in size
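HEK-293-derived GP2 cells expressing PTHR1 and a GloSensor cAMP reporter, 3,000/well, plated overnight, given luciferin plus IBMX (each 0.5 mM as added) for 1 h at 37 °C, then compound for 1 h at 37 °C. Luminescence was read after 15 min at room temperature.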
* hit, by the source's call; i = inactive; ? = inconclusive; . = no result shown; [ ] = dose if it differs, or a comment. Unless noted, calls come from the whole dose curve; as a rule, active = well fitted curve in the direction sought with a large enough effect; inconclusive = small, poorly fitted or top-dose-only effect, or another doubt; inactive = no such curve, though single readings can be large; an effect the other way counts as inactive or inconclusive.

SMILES	RXFP1 ag	RXFP1 antag	Glioma ERSR ind	hERG WT inh	KCNH2 3.1 block	PTHR1 ag
CC(C)CCN1CCN(CC(c2ccccc2)c2ccccc2)CC1CCO (stereo unspecified)	-0.4%	-25.3	-4.6%	-19.2	-73.5*	i
COc1ccc(C(=O)N2C=Cc3ccccc3C2C#N)cc1 (stereo unspecified)	.	-0.5	1.2%	12.5	-3.0	i
CCOC(=O)C1(CCOc2ccccc2)CCN(Cc2ccc(O)cc2)CC1	-0.6%	-6.7	-2.1%	-20.8	-84.1*	-31.4%
COc1cc(-c2cc(OC)c3c(C)oc(C)c3c(=O)c2)ccc1OC(=O)c1ccccc1Cl	3.4%	?	-4.3%	.	.	-86.9%
COC(=O)c1ccccc1NS(=O)(=O)c1c(C)noc1C	1.3%	8.6	-6.5%	4.6	-109.0*	-15.2%
CC(Sc1ncnc2sc(-c3ccccc3)cc12)C(=O)NCC1CCCO1 (stereo unspecified)	1.6%	-97.6*	0.7%	-10.9	2.0	-9.7%
OCCC1CN(Cc2ccccc2O)CCN1CCc1ccccc1 (stereo unspecified)	0.0%	-13.0	0.2%	-0.7	5.8	i
O=C(COC(=O)/C=C/c1ccc(Cl)cc1)NC(=O)NCc1ccccc1	1.2%	-61.4*	-4.0%	-10.5	-6.9	-11.1%
CC/C(C)=N/Nc1cccc([N+](=O)[O-])c1	-0.3%	-2.7	0.7%	-8.5	-93.1*	-16.4%
O=C(COC(=O)/C=C/c1ccc([N+](=O)[O-])cc1)Nc1ccc2[nH]c(=O)[nH]c2c1	0.4%	-68.8*	-1.1%	24.7	11.9	i
CCOC(=O)N1CCC(NC(=O)c2cc3sccc3n2CC)CC1	-0.4%	3.6	-3.9%	-9.6	-7.7	4.8%[57.5 µM]
CCN(CCN1CCCC1)C(=O)C1CCC(=O)N(CCCN2CCOCC2)C1 (stereo unspecified)	0.2%	-1.2	-3.7%	10.5	.	i
N#CC1c2ccccc2C=CN1C(=O)N(c1ccccc1)c1ccccc1 (stereo unspecified)	.	-94.3*	-13.7%	-3.0	-3.7	-21.9%
ON=C1CCCC2CCCCC12 (stereo unspecified)	.	-7.4	-4.6%	-0.1	-6.9	i
CC1=C(C(N)=O)C(c2cccc(C)c2)n2nc(-c3ccc(Cl)cc3)nc2N1 (stereo unspecified)	1.2%	-61.9*	-2.6%	.	.	-11.8%
Cc1ccc2nc(SCC(=O)Nc3nonc3N)[nH]c2c1	4.6%	5.4	-3.5%	-9.1	7.6	-1.5%
COc1ccc(CN2CCN(Cc3cccn3-c3ncccn3)CC2CCO)c(C)c1C (stereo unspecified)	2.5%	14.0	-4.4%	-35.6	-73.8*	i
Cc1cc(-c2ccccc2)nc(N/N=C/c2cccnc2)n1	-0.4%	-8.4	-2.2%	-14.2	2.0	-0.1%
COc1ccc(CCNC(=O)COc2ncnc3cc([N+](=O)[O-])ccc23)cc1	2.7%	3.6	-0.1%	0.9	-107.3*	i
CC(C)c1ccc(C(C)NC(=S)NC2CCCCC2)cc1 (stereo unspecified)	-3.5%	-11.7	-3.6%	3.9	-19.8	-19.4%
O=S(=O)(c1ccc(Cl)nc1)N1CCc2ccccc21	11.5%	1.9	-4.5%	-110.7*	-22.1	-46.3%
Cn1c(SCC(=O)N2CCN(C(=O)c3ccco3)CC2)nnc1-c1ccc(NS(C)(=O)=O)cc1	1.3%	-4.4	-3.3%	2.3	6.5	i
CCOc1ccc2ncc(C(=O)c3ccc(OC)cc3)c(N3CCN(CC)CC3)c2c1	13.2%	.	-0.9%	?	-75.3*	14.1%
COc1ccc(NC(=O)CCCCC(=O)Nc2ccc(OC)cc2OC)c(OC)c1	.	-2.5	0.9%	-0.9	-1.8	-15.5%
COCCCNCCCCOc1ccc(OCc2ccccc2)cc1	0.5%	-27.7	0.7%	46.6	-76.8*	i
SMILES	RXFP1 ag	RXFP1 antag	Glioma ERSR ind	hERG WT inh	KCNH2 3.1 block	PTHR1 ag
CCC(Sc1ccc2nnc(-c3cccnc3)n2n1)C(=O)OC (stereo unspecified)	14.1µM*	22.4	-2.0%	2.9	7.4	?
COc1ccc(N(C)C(=S)Oc2ccc(C(=O)Nc3ccccc3)cc2)cc1	3.2%	.	.	.	.	.
O=C(c1ccccc1)c1ccncc1	0.1%	1.3	-5.2%	-0.2	7.5	-9.5%
CC1CCN(C(=O)COc2ccc(S(=O)(=O)N3CCOCC3)cc2)CC1	0.0%	4.1	-3.9%	4.2	-8.4	i
Cc1ccccc1C(=O)NNC(=O)C(C)N1C(=O)c2ccccc2C1=O (stereo unspecified)	-0.1%	-10.8	2.6%	-8.3	-73.0*	-25.9%[57.5 µM]
O=c1c2ccccc2sn1-c1cc(S(=O)(=O)N2CCOCC2)ccc1N1CCCCC1	.	.	-0.8%	.	.	.
COC1=C/C(=C/c2c(N)n3nc(CC(=O)N4CCCC4)sc3nc2=O)C=CC1=O	1.9%	32.0	-1.0%	-1.7	15.8	-51.5%
O=c1[nH]cnc2nc3n(c12)CCCCC3	6.8%	-0.1	-1.6%	-0.3	0.4	i
Nc1ccn(Cc2cccc(Cl)c2)n1	-2.5%	-13.0	-2.2%	6.0	-1.4	-36.1%
O=S(=O)(Nc1ccccn1)c1ccc(-n2cccn2)cc1	-2.6%	-108.1*	-2.3%	-10.2	4.5	-14.9%
COC(=O)c1sccc1NC(=O)Nc1ccc(C(C)=O)cc1	2.8%	4.2	9.8%	16.3	-79.4*	-25.2%
Cc1ccc(C(=O)N/C(=C\c2ccc(-c3ccc(Br)cc3)o2)C(=O)NCCCN(C)C)cc1	2.3%	-60.8*	-15.3%	-80.3*	-4.0	i
O=C(CCN1C(=O)C2C3C=CC(C3)C2C1=O)Nc1ccccc1 (stereo unspecified)	2.7%	-3.1	-1.8%	-11.2	-2.2	5.5%
O=c1c(N2CCN(c3cccc(C(F)(F)F)c3)CC2)csc2ccc(Cl)cc12	0.6%	-5.7	-3.8%	.	.	i
c1ccc(C[C@H]2CN=C(Nc3ccccc3)N2CCC2CCCC2)cc1	-0.1%	.	-6.2%	18.2	-94.1*	-32.7%
CCc1ccc(CN(Cc2ccco2)C(=O)c2ccc(C)cc2)cc1	-1.4%	-67.9*	-1.3%	.	.	-5.5%
CCN1CCN(c2ncnc3c2cnn3-c2cc(Cl)ccc2C)CC1	1.2%	-1.3	-4.4%	.	.	4.4%
CCc1nnc(NC(=O)Cc2c[nH]c3ccccc23)s1	3.9%	-2.1	-4.3%	35.7	-144.4*	-24.2%

Compound activity from PubChem.
